Results: paper PMC4336329 (PLoS ONE, 2015)
Out of some 310,000 compounds screened, about 14,000 (4.5%) showed an effect of 50% or more. Effects have a minus sign here. The list comes from a sample in which strong results are over-represented; it also holds similar structures and randomly drawn compounds.

Molecular target: human ether-à-go-go-related gene (hERG) potassium channel (human, UniProt Q12809)
Assay: primary screen, population patch clamp on CHO cells stably expressing hERG; higher = less effect of the substance
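Note: peak tail current of the secondary pulse compared with the same well before compound.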

Chain of human ether-à-go-go-related gene (hERG) potassium channel (Q12809 whole entry, looked up): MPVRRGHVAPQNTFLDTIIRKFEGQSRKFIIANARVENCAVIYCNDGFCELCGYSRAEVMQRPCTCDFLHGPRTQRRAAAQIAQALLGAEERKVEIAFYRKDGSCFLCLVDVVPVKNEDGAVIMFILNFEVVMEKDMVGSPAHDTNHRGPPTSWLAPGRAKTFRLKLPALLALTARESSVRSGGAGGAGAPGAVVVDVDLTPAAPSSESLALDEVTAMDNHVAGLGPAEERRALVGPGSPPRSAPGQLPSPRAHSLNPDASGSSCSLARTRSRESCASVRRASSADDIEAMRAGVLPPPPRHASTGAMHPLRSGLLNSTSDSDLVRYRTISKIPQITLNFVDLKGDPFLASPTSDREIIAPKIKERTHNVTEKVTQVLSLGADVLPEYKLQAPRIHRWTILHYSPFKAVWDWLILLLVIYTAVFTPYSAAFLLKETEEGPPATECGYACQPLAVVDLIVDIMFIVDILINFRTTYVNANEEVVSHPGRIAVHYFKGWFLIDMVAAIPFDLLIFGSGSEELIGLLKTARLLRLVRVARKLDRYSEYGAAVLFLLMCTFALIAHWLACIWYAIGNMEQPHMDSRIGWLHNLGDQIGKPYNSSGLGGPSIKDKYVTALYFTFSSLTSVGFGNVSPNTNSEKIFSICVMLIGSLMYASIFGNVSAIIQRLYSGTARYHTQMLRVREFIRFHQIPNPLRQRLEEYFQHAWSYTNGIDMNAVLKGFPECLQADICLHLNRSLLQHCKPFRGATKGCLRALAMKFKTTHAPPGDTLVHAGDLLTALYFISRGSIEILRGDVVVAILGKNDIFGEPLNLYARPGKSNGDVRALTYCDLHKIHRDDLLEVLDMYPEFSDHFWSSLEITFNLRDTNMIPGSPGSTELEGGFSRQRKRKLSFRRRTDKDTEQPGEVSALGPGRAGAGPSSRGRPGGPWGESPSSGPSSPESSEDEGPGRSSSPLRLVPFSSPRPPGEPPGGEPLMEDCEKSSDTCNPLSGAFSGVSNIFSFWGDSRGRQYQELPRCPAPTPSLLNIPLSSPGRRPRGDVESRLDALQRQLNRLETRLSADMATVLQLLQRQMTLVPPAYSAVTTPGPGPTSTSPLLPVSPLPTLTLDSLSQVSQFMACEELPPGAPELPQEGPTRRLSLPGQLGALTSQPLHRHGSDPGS

Compared with `Cn1c(=O)n(CCCOc2ccc(Br)cc2)c2ccccc21`, `CC1CCCN(C(=O)COc2ccc(-c3ccccc3)cc2)C1` (stereo not drawn) is lower in “hERG current change (%, negative = inhibition) at 10uM” value: -3.96% for the first, -35.5% for the second.

First: COc1ccc(C2C(C(=O)c3ccco3)=C(O)C(=O)N2CC2CCCO2)cc1OC (stereo not drawn)
Second: COc1cc(OC)c(NC(=O)c2ccco2)cc1Cl
The “hERG current change (%, negative = inhibition) at 10uM” value of the first is higher: 24.1% for the first, -14.3% for the second.

First: O=C(CCN1c2ccccc2Sc2ccccc21)OCc1nnc(-c2ccccc2)o1
Second: O=C(Oc1ccccc1)N(c1ccccc1)c1ccccc1
The “hERG current change (%, negative = inhibition) at 10uM” value of the first is higher: 5.92% for the first, 2.8% for the second.

Compared with `O=S1(=O)CCOC[C@H](Cc2ccccc2)N1Cc1ccccc1`, `O=C1OCCC1Sc1nc2ccccc2c(=O)n1Cc1ccccc1` (stereo not drawn) is lower in “hERG current change (%, negative = inhibition) at 10uM” value: -37.8% for the first, -82.4% for the second.

Going from `Cc1nc2c3ccccc3nc(NNC(=O)CCC(=O)N3CCN(c4ccccc4F)CC3)n2n1` to `O=C(CN1CCN(S(=O)(=O)c2ccccc2F)CC1)Nc1ccccc1C(=O)c1ccccc1`, the “hERG current change (%, negative = inhibition) at 10uM” value rises from -40.3% to -22.8%.

Going from `CCOc1ccc(NC(=O)C2CCCN(C(=O)Nc3ccccc3)C2)cc1` (stereo not drawn) to `OC1CCCN(CC(O)COc2ccc(-c3ccccc3)cc2)C1` (stereo not drawn), the “hERG current change (%, negative = inhibition) at 10uM” value falls from 2.35% to -52.9%.

Compared with `Cc1cc(C)n(C(C)CC(=O)Nc2ccc3c(c2)OCO3)n1` (stereo not drawn), `Cc1ccc(C(=O)NCc2ccc3c(c2)OCO3)cc1S(=O)(=O)N1CCCCC1` is lower in “hERG current change (%, negative = inhibition) at 10uM” value: 10.2% for the first, -26.4% for the second.

Going from `O=C1OCCC1Sc1nc2ccccc2c(=O)n1-c1ccc(F)cc1` (stereo not drawn) to `O=C1OCCC1Sc1nc2ccccc2c(=O)n1Cc1ccc(F)cc1` (stereo not drawn), the “hERG current change (%, negative = inhibition) at 10uM” value falls from 8.7% to -75.5%.

First: O=C1OCCC1Sc1nc2ccccc2n1Cc1ccccc1 (stereo not drawn)
Second: O=C1OCCC1Sc1nc2cc(Cl)ccc2n1Cc1ccccc1 (stereo not drawn)
The “hERG current change (%, negative = inhibition) at 10uM” value of the first is higher: -46.3% for the first, -63.9% for the second.

First: COCCn1c(SC2CCOC2=O)nc2ccccc2c1=O (stereo not drawn)
Second: Cc1ccc(Cn2c(SC3CCOC3=O)nc3ccccc3c2=O)cc1 (stereo not drawn)
The “hERG current change (%, negative = inhibition) at 10uM” value of the first is higher: -31% for the first, -42.9% for the second.

Compared with `CSc1nc2ccccc2c(=O)n1Cc1ccc(F)cc1`, `Cc1ccccc1-n1c(-c2ccco2)nc2ccccc2c1=O` is lower in “hERG current change (%, negative = inhibition) at 10uM” value: 15.4% for the first, 1.78% for the second.

Going from `O=C1OCCC1Sc1nnc(-c2ccccc2Cl)n1Cc1ccccc1` (stereo not drawn) to `Cc1ccccc1C(=O)NC1CCN(CC(=O)Nc2ccccc2Cl)CC1`, the “hERG current change (%, negative = inhibition) at 10uM” value falls from 2.19% to -14.4%.

Compared with `O=C(Nc1ccccc1Cl)c1ccc(=O)[nH]n1`, `O=C(c1ccc(Cl)cc1)c1cnc(Nc2ccccc2Cl)s1` is lower in “hERG current change (%, negative = inhibition) at 10uM” value: 8.03% for the first, -1.11% for the second.

Compared with `COCCn1c(SCC(=O)N(C(C)C)C(C)C)nnc1-c1cc2ccccc2cc1O`, `CCn1c(SCC(=O)NC2CCCCC2)nnc1-c1cc2cccc(OC)c2o1` is lower in “hERG current change (%, negative = inhibition) at 10uM” value: -15.8% for the first, -26% for the second.

Compared with `COc1cccc(CN(C)C(=O)c2cc(S(=O)(=O)NC3CCCCC3)ccc2C)c1OC`, `COc1ccc(C(C(=O)NC2CCCC2)N(C(=O)c2ccoc2C)c2ccccc2)cc1` (stereo not drawn) is higher in “hERG current change (%, negative = inhibition) at 10uM” value: -4.41% for the first, -3.9% for the second.

First: COc1ccc(-c2oc3ccccc3c(=O)c2OC(C)=O)cc1
Second: COc1ccc(-c2cc(=O)oc3cc(OC(C)C(=O)Nc4ccc(CN5CCOCC5)cc4)ccc23)cc1 (stereo not drawn)
The “hERG current change (%, negative = inhibition) at 10uM” value of the first is lower: -11.3% for the first, -0.104% for the second.

Compared with `CC(=O)c1cccc(NC(=O)NCc2cccnc2)c1`, `COc1ccc(NC(NC(=O)c2cccnc2)C(Cl)(Cl)Cl)cc1` (stereo not drawn) is higher in “hERG current change (%, negative = inhibition) at 10uM” value: 12.2% for the first, 29.3% for the second.

First: NS(=O)(=O)c1ccc(NC(=O)CN2CCCc3ccccc32)cc1
Second: CC(=O)c1ccc(S(=O)(=O)N2CCN(CC(=O)Nc3ccccc3C(=O)NC3CC3)CC2)cc1
The “hERG current change (%, negative = inhibition) at 10uM” value of the first is higher: -5.73% for the first, -75.4% for the second.

Compared with `O=C(CN1CCN(S(=O)(=O)c2ccccc2)CC1)NC1CC1`, `O=C(CN1CCN(S(=O)(=O)c2ccccc2)CC1)Nc1ccccc1C(=O)NC1CC1` is lower in “hERG current change (%, negative = inhibition) at 10uM” value: 15.3% for the first, -27.1% for the second.

First: O=C(CN1CCN(S(=O)(=O)c2ccc(F)c(F)c2)CC1)Nc1ccccc1C(=O)NC1CC1
Second: N#Cc1ccc(S(=O)(=O)N2CCN(CC(=O)Nc3ccccc3C(=O)NC3CC3)CC2)cc1
The “hERG current change (%, negative = inhibition) at 10uM” value of the first is higher: -72.3% for the first, -73.9% for the second.

First: N#Cc1ccc(CN2CCN(CC(=O)Nc3ccccc3C(=O)NC3CC3)CC2)cc1
Second: N#Cc1ccccc1S(=O)(=O)N1CCN(CC(=O)Nc2ccccc2C(=O)NC2CC2)CC1
The “hERG current change (%, negative = inhibition) at 10uM” value of the first is lower: -77.9% for the first, -66.5% for the second.

First: NC(=O)C1CCN(CC(=O)Nc2ccccc2C(=O)NC2CC2)CC1
Second: N#Cc1ccccc1S(=O)(=O)N1CCN(CC(=O)NC(=O)NC2CCCCC2)CC1
The “hERG current change (%, negative = inhibition) at 10uM” value of the first is higher: 1.42% for the first, -31.6% for the second.

Going from `CC(C#N)(NC(=O)CN1CCN(S(=O)(=O)c2ccccc2C#N)CC1)C1CC1` (stereo not drawn) to `O=C(CN1CCN(S(=O)(=O)c2ccc(F)cc2)CC1)NC1CCCC1`, the “hERG current change (%, negative = inhibition) at 10uM” value falls from 2.51% to -8.45%.

First: O=C(CN1CCN(S(=O)(=O)c2ccccc2)CC1)Nc1ccccc1C(=O)c1ccccc1
Second: CC(=O)c1ccc(S(=O)(=O)N2CCN(CC(=O)NC(=O)NC3CCCCC3)CC2)cc1
The “hERG current change (%, negative = inhibition) at 10uM” value of the first is lower: -19.4% for the first, -16.8% for the second.

Compared with `O=C(Cc1c(F)cccc1Cl)Nc1ccccc1C(=O)N1CCOCC1`, `OC(COc1ccc(-c2ccccc2)cc1)CN1CCOCC1` (stereo not drawn) is lower in “hERG current change (%, negative = inhibition) at 10uM” value: 3.32% for the first, -19.7% for the second.

Compared with `C#CCOc1ccc(/C=C2/C(=O)ON=C2C)cc1Cl`, `C=CCNC(=O)CCCOc1cc(C)ccc1C` is lower in “hERG current change (%, negative = inhibition) at 10uM” value: 10.9% for the first, -9.84% for the second.

First: Oc1ccc(Br)cc1/C=N/n1c(COc2ccccc2)n[nH]c1=S
Second: CC1CCCN(CC(O)COc2ccc(-c3ccccc3)cc2)C1 (stereo not drawn)
The “hERG current change (%, negative = inhibition) at 10uM” value of the first is higher: 16.5% for the first, -73.4% for the second.

First: CCCCNC(=O)COC(=O)c1ccc(F)cc1Cl
Second: CCCCc1cc(=O)oc2c3c(cc(OCC(=O)NCCCO)c12)OC(C)(C)CC3
The “hERG current change (%, negative = inhibition) at 10uM” value of the first is higher: -10.8% for the first, -18.1% for the second.

Going from `Cc1cc(C)c(NC(=O)CSc2nnc(CN3CCOCC3)n2C)c(C)c1` to `Cc1cc(C)c(NC(=O)COC(=O)CCn2c(C)csc2=O)c(C)c1`, the “hERG current change (%, negative = inhibition) at 10uM” value falls from 13.5% to -10.6%.

First: CCCCn1c(SCC(=O)NCc2ccco2)nc2cc(S(N)(=O)=O)ccc21
Second: NC(=O)CSc1nc2sc(-c3ccccc3)cc2c(=O)n1N
The “hERG current change (%, negative = inhibition) at 10uM” value of the first is lower: -7.32% for the first, 11% for the second.

Going from `CC1CCCN(CC(O)COc2ccc(Cl)cc2)C1.Cl` (stereo not drawn) to `CC(=O)c1ccc(OCC(O)CN2CCCC(C)C2)cc1.Cl` (stereo not drawn), the “hERG current change (%, negative = inhibition) at 10uM” value rises from -69.2% to -1.2%.

Going from `CC1CCCN(CC(O)COc2ccc3c(c2)OCO3)C1.Cl` (stereo not drawn) to `Cl.OCCN1CCN(CC(O)COc2ccc(-c3ccccc3)cc2)CC1` (stereo not drawn), the “hERG current change (%, negative = inhibition) at 10uM” value falls from -15.1% to -45.9%.

First: CC(C)(O)CCc1c(-c2ccc(O)cc2O)oc2c3c(cc(O)c2c1=O)OC(C)(C)C=C3
Second: Cc1cc(=O)oc2c3c(cc(OCC(=O)NCc4ccncc4)c12)OC(C)(C)CC3
The “hERG current change (%, negative = inhibition) at 10uM” value of the first is higher: 13.7% for the first, -27.7% for the second.

Compared with `CC1(C)Cc2nc3oc4c(=O)n(CC(=O)Nc5ccccc5)cnc4c3cc2CO1`, `CCc1cc(=O)oc2c3c(cc(OCC(=O)NCc4ccncc4)c12)OC(C)(C)CC3` is lower in “hERG current change (%, negative = inhibition) at 10uM” value: 5.24% for the first, -34.4% for the second.

Compared with `O=C(O)c1cc(NC(=O)c2cccc(C(=O)Nc3cc(C(=O)O)cc(C(=O)O)c3)c2)cc(C(=O)O)c1`, `Cc1cc(NC(=O)COC(=O)c2cc(S(=O)(=O)N(C)c3ccccc3)ccc2Cl)no1` is lower in “hERG current change (%, negative = inhibition) at 10uM” value: 15.8% for the first, 0.766% for the second.

Compared with `CCc1noc(C)c1C(=O)N1CCCC(CCC(=O)NCc2ccc(F)c(F)c2)C1` (stereo not drawn), `CCCc1cc(=O)oc2c3c(cc(OCC(=O)NCc4ccncc4)c12)OC(C)(C)CC3` is lower in “hERG current change (%, negative = inhibition) at 10uM” value: -0.135% for the first, -65% for the second.

Compared with `O=S(=O)(c1cc(Cl)ccc1Br)N1CCCCC1`, `O=C(Cn1cc2c(n1)CCCC2)N1CCCC1` is higher in “hERG current change (%, negative = inhibition) at 10uM” value: -22.9% for the first, 5.98% for the second.

Compared with `CCCc1cc(=O)oc2c3c(cc(OCC(=O)NCCN4CCOCC4)c12)OC(C)(C)CC3`, `CCCc1cc(=O)oc2c3c(cc(OCC(=O)NCCCn4ccnc4)c12)OC(C)(C)CC3` is lower in “hERG current change (%, negative = inhibition) at 10uM” value: -18.3% for the first, -73.9% for the second.

First: CCc1cc(=O)oc2c3c(cc(OCC(=O)NCCCOC)c12)OC(C)(C)CC3
Second: CCc1cc(=O)oc2c3c(cc(OCC(=O)NCCCn4ccnc4)c12)OC(C)(C)CC3
The “hERG current change (%, negative = inhibition) at 10uM” value of the first is higher: 8.45% for the first, -51.1% for the second.

Compared with `Cc1cc(=O)oc2c3c(cc(OCC(=O)NCCCn4ccnc4)c12)OC(C)(C)CC3`, `Cc1ccc(-n2ncc3c(NCCCN4CCOCC4)ncnc32)c(C)c1` is higher in “hERG current change (%, negative = inhibition) at 10uM” value: -32.1% for the first, -10.3% for the second.

Going from `Cc1cc(C)c(N=C2SCC(=O)N2Cc2ccco2)c(C)c1` to `CC(=O)OCCN(CCCn1c(-c2ccncc2)nc2ccccc21)c1nc(CN2CCCCC2)cs1`, the “hERG current change (%, negative = inhibition) at 10uM” value falls from -14% to -58.5%.

First: Cn1cnc2c1c(=O)n(CC(O)CO)c(=O)n2C (stereo not drawn)
Second: CCOC(=O)N1CCN(C(=O)Cn2cc3c(n2)CCCC3)CC1
The “hERG current change (%, negative = inhibition) at 10uM” value of the first is higher: 23% for the first, -72.4% for the second.

Compared with `O=C(Cn1cc2c(n1)CCCCC2)N1CCCCC1`, `OCCN(CCCn1c(C(F)(F)F)nc2ccccc21)c1nc(CN2CCCCC2)cs1` is lower in “hERG current change (%, negative = inhibition) at 10uM” value: 2.46% for the first, -19% for the second.

For `OCCN(CCCn1c(-c2ccncc2)nc2ccccc21)c1nc(CN2CCCCC2)cs1`, the “hERG current change (%, negative = inhibition) at 10uM” value was 23.4%.
